Assay outcomes: PubChem, National Center for Advancing Translational Sciences (NCATS)
Pf growth 48h – P. falciparum growth inhibition at 48 hours (one generation) | P. falciparum luciferase growth in erythrocytes, 48 h | Potency, µM (doses to about 28.7 µM), hits mostly inhibitors | hit rate 5.9% among 310,000 | AID 504832
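Luciferase-expressing P. falciparum in infected erythrocytes (2% hematocrit, 0.1% parasitemia final) in RPMI 1640/0.5% Albumax were exposed to compound for 48 hours at 37 C, 5% CO2; growth read as luminescence.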
HCMV antiviral – inhibitors of human cytomegalovirus; hit rate 4.5% among 410,000; HFF cells, HCMV-luciferase reporter, 72 h; hits give low values; activity change, negative = inhibition, % at 57.5 µM; in the data active means activity change below about -60%; inconclusive means no clear call, values can overlap the other calls; inactive means above about -39%
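Inhibition of viral replication was scored as loss of reporter luminescence in HFFs infected with HCMV-luciferase (MOI 1 PFU/cell) for 72 h; compounds tested at 2 doses, normalized to buffer and Salinomycin controls.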
Shiga toxin inh – blocks Shiga toxin action in Vero cells; Vero cells, Shiga toxin protein synthesis inhibition reporter; inhibition, % at 38.7 µM; hit rate 9.2% among 290,000; AID 2315; in the data active means inhibition mostly above about 28%, no sharp cut-off; inactive means mostly below about 43%
Pf growth 96h – P. falciparum growth inhibition at 96 hours; P. falciparum luciferase reporter growth, 96 h; hit rate 6.9% among 320,000; Potency, µM (series often up to 28.7 µM), usual class: inhibitors; AID 504834
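Readout is luminescence from an integrated firefly luciferase in P. falciparum. Red cells, 2% hematocrit and 0.05% parasitemia final, were cultured with compound through two parasite generations (96 hours) at 37 C, 5% CO2.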
CHX counter – counter-screen for Shiga toxin inhibitors: cycloheximide protein synthesis inhibition; cell reporter, cycloheximide protein synthesis inhibition counterscreen; max response, %; hit rate 12% among 300,000; AID 2314; in the data active means max response mostly above about 13%, no sharp cut-off; inactive means mostly below about 14%; further: read at 38.3 µM for the half of the compounds with a filed dose
A number is an active result; 0 = inactive; ? = inconclusive; - = not tested or not shown; [ ] = another dose, or the depositor's remark. In the library only some 20% were active in any assay of this set; here they are far more common. Unless noted, the call rests on the fitted dose curve; in most records, active means well fitted inhibition curve with a large enough effect; inconclusive means small, poorly fitted or top-dose-only effect, or another doubt; inactive means no such curve, though single readings can be large or run the other way.

SMILES | Pf growth 48h | HCMV antiviral | Shiga toxin inh | Pf growth 96h | CHX counter
CCCCn1cnc2cc(NCc3cccc(OC)c3O)ccc21 | 0 | 0 | 103 | 0 | 19
O=C(Cn1cc(SCc2ccccc2F)c2ccccc21)N1CCCCC1 | - | 0 | - | - | -
Cc1ccc(COn2c(-c3ccc(Cl)cc3)nc3ccc([N+](=O)[O-])cc32)cc1 | 0 | 0 | 105 | 0 | 49
CCCCNc1c(-c2ccc(-c3ccc(C(C)=O)cc3)c(OC)c2)nc2cnccn12 | 9.3µM | - | - | ? | -
Cn1ccc2cc(NC(=O)Nc3cccnc3)ccc21 | - | -100 | 49 | - | 30
COc1ccc(NC(=O)c2ccc(Br)o2)c([N+](=O)[O-])c1 | 0 | ? | 0 | 0 | 19
CCCc1cc(=O)c2ccc(OC/C(C)=N/O)cc2o1 | 0 | 0 | 0 | 0 | 0
O=C1/C(=C/c2ccc(C(=O)O)cc2)CCC/C1=C\c1ccc(C(=O)O)cc1 | 2.08µM | 0 | 0 | 1.47µM | 0
CCCCCCOC(=O)C1=C(C)NC(=O)NC1c1ccc2c(c1)OCO2 (configuration not stated) | 0 | 0 | 0 | ? | 0
COc1cc2c(cc1OC)CN(C(=O)CN1CCN(S(=O)(=O)c3ccc(C)c(C)c3)CC1)CC2 | ? | 0 | 0 | 13.1µM | 0
O=C(Cc1cccs1)N1CCCC(c2nc3c(nnn3Cc3ccccc3Cl)c(=O)[nH]2)C1 (configuration not stated) | 5.2µM | 0 | 0 | 0 | 0
Cn1sccc1=O | ? | ? | - | 0 | -
CCOC(=O)C1=C(COC(=O)[C@@H]2CCCN2S(=O)(=O)c2ccc(C)cc2)NC(=O)NC1C (some centres not stated) | 0 | ? | 0 | 0 | 12
CC(=O)NCCNC(=O)CNC(=O)c1ccc(Cl)cc1 | 0 | 0 | 0 | 0 | 0
COc1c(OC(C)=O)ccc(/C=C/c2ccc3cccc(OC)c3n2)c1[N+](=O)[O-] | ? | 0 | 41.3 | ? | 21.8
Cc1cccc(OCC(=O)Nc2ccc3c(c2)C(=O)NC3=O)c1 | 0 | 0 | 0 | ? | 0
Cc1ccc(-n2nnc3c(=O)n(CC(=O)N4CCC(C)CC4)cnc32)cc1 | 0 | 0 | 0 | 4.15µM | 0
Cc1ccc2nc(NC(=O)C3CC3C)sc2c1 (configuration not stated) | 0 | 0 | 94 | 0 | 37
Oc1ccc(Cl)cc1CN1CCN(Cc2ccccc2)CC1 | 1.5µM | 0 | 0 | - | 0
O=C(O)c1ccc2[nH]c3c(c2c1)CCCC3 | 0 | 0 | 0 | 0 | 0
O=C(Nc1ccnn1C1CCN(C(=O)Cc2ccccc2F)CC1)C1CC1 | 0 | 0 | 0 | 0 | 0
O=C(CN1CCN(S(=O)(=O)c2ccc(Br)cc2)CC1)N/N=C/c1ccc(Br)s1 | 0 | 0 | 0 | ? | 0
NCCCn1c(C(=O)c2cc(Cl)c(N)c(Cl)c2)c2ccc(C(F)(F)F)cc2[n+]1[O-] | 6.6µM | 0 | - | ? | -
COc1ccc(/C=C2/C(=O)N(c3c(F)c(F)c(F)c(F)c3F)N=C2C)cc1 | 0 | 0 | - | ? | 20
CC(C)[C@H](CO)N(Cc1cccc(F)c1)c1nc(Nc2cccc(Cl)c2)c2ncn(C(C)C)c2n1 | 11.7µM | 0 | 0 | ? | 0
SMILES | Pf growth 48h | HCMV antiviral | Shiga toxin inh | Pf growth 96h | CHX counter
Cc1ccc(NC2CCCN(C(=O)c3cccc(-c4ncc[nH]4)c3)C2)cc1C (configuration not stated) | ? | 0 | 0 | 10µM | 0
N#Cc1ccc(OCC(=O)Nc2ccc(S(=O)(=O)N3CCOCC3)cc2)cc1 | - | 0 | - | - | -
O=C(Cn1ncc2c3ccccc3n(Cc3ccc(Cl)cc3)c2c1=O)NCc1cccs1 | - | 0 | - | - | -
CCn1c(SCC(=O)Nc2cc(C)on2)nnc1-c1ccc(S(=O)(=O)N2CCCC2)cc1 | ? | 0 | 0 | 0 | 0
CNC(=S)N1N=C(c2ccc(OC)cc2)CC1c1ccccc1Cl (configuration not stated) | ? | 0 | 0 | ? | 0
COc1cccc(OCCn2cc(C=O)c3ccccc32)c1 | 0 | 0 | - | 0 | 22.8
CCOC(=O)c1ccc(NC(=O)CSc2ccc(-c3sc(C)nc3C)nn2)cc1 | - | 0 | - | - | -
CCOC(=O)c1cncc(C(=O)O)c1 | 0 | 0 | 0 | 0 | 0
CCCc1nccn1S(=O)(=O)c1cc(Br)ccc1OC | - | 0 | - | - | -
COc1ccc(-c2ccc(C)cc2)cc1[C@H]1[C@@H]2C=CCC[C@@]2(C)C(=O)N1Cc1ccccc1 | 11.7µM | 0 | 0 | ? | 0
